# Where “and” joins values, the source holds several entries; their conditions need not be identical. Identical values can stand only once. In all, about 220,000 compounds went through this assay and about 5,700 (2.6%) were called active. Where a call stands in place of a potency, no number is given. Not shown: some 18% with an inconclusive outcome. Calls follow the shape of the dose curve; as a rule, active = well fitted inhibition curve with a large enough effect; inconclusive = small, poorly fitted or top-dose-only effect; inactive = no such curve, though single readings can be large or run the other way. Only a selection was taken, and actives are over-represented in it overall.
# Molecular target: Lysine-specific demethylase 5B (Homo sapiens) (UniProt Q9UGL1)
# Experiment: Primary screen for KDM5B Histone Demethylases FDH-coupled qHTS; also: nearly all actives have a fitted effect of over 70% in size
# Settings: FDH-coupled NADH fluorescence (FDH is formaldehyde dehydrogenase); series mostly up to 57.7 µM
# Outline: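 Compound dilutions met 200 nM (final) KDM5BΔAP for 10 min at room temperature before substrate addition. The substrate mix held 12.5 µM H3K4me3 with cofactors 25 µM α-ketoglutarate and 50 µM Fe²⁺. NADH signal gain over 30 min defined activity.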
# Potency is read from the fitted curve at half-maximal effect.
# Lysine-specific demethylase 5B (Homo sapiens), sequence (Q9UGL1 whole entry, looked up): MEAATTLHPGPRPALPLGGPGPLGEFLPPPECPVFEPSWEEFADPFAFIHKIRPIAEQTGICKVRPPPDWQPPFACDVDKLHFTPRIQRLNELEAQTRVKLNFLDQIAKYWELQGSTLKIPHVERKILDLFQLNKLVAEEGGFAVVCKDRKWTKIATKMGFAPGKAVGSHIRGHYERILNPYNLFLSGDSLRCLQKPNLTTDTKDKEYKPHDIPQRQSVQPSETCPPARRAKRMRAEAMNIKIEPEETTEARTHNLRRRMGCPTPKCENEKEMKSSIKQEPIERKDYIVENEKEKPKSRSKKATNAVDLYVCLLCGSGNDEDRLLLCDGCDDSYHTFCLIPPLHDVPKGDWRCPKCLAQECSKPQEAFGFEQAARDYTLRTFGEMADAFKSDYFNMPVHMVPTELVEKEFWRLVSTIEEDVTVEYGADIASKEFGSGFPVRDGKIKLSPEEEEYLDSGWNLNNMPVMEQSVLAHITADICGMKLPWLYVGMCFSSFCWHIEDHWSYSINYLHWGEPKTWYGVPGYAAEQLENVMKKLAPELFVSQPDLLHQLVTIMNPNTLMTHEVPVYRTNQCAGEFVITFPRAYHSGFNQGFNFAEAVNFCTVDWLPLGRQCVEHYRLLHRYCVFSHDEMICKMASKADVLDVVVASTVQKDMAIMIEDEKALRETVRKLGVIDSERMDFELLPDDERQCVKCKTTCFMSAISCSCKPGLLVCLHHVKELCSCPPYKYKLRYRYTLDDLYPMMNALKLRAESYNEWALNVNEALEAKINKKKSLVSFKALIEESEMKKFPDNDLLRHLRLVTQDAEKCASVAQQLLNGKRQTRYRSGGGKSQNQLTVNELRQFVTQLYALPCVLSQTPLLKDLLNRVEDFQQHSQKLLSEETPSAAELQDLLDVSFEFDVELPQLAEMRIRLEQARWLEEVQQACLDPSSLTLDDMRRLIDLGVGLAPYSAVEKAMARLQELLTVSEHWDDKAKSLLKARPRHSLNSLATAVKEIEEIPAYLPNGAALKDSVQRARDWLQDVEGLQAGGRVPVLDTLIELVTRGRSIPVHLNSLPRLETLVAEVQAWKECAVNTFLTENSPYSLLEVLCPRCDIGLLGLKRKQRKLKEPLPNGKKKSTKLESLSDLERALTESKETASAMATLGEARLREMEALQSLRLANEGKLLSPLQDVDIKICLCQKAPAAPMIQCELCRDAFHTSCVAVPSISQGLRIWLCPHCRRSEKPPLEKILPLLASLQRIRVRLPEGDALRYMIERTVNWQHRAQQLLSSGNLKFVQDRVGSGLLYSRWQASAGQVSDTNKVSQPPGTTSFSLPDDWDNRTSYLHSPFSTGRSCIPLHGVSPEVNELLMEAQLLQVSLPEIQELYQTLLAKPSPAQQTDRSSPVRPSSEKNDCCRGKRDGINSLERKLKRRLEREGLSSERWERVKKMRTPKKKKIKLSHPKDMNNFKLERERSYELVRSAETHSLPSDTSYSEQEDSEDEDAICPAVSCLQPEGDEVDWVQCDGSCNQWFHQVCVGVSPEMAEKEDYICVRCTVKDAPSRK
row,Compound,Potency
1,CC(=O)N1CCN(Cc2cc(F)ccc2Cl)CC(O)C1 (configuration not stated),inactive
2,COc1ccccc1-n1nc(CC(N)=O)nc1C1CCCCn2nnnc21 (configuration not stated),inactive
3,Cc1cccc(C)c1-c1nc(C(=O)N2CCN(c3ncccn3)CC2)n2ccccc12,31.6 µM (active) and 28.2 µM (active)
4,CCCOc1ccccc1C(=O)N1CCC2(CC1)[C@H](O)C[C@@H]2OCCN,inactive
5,CC(Sc1nc(N)cc(N)n1)C(=O)c1ccc(Cl)cc1 (configuration not stated),inactive
6,CC(C)N(C(=O)c1ccc(-c2ccccc2F)cc1)C(C)C,inactive
7,Cn1c(Oc2cccc(Cl)c2)nc2c1c(=O)n(Cc1ccc(F)cc1)c(=O)n2C,inactive
8,Cc1cc2c(s1)CCCCCCCCCC/C2=N\Nc1ccc([N+](=O)[O-])cc1,inactive
9,CCCN1C(=O)NC(CC(=O)N2CCC(O)(c3ccc(C)cn3)CC2)C1=O (configuration not stated),inactive
10,COc1ncccc1-c1cnc2[nH]cc(CC(=O)N(C)Cc3ccccc3)c2c1,28.2 µM (active)
11,O=C(CN1CCCCCC1)Nc1ccc(Cl)cc1F,inactive
12,COc1ccccc1C(=O)N1CCCN(c2nnc3ccccn23)CC1,31.6 µM (active)
13,Cc1ccc2c(=O)cc(C(=O)N(Cc3ccc(Cl)cc3)C3CCS(=O)(=O)C3)oc2c1C (configuration not stated),inactive
14,CCCC(=O)Nc1ccc(-c2csc(NC)n2)cc1,inactive
15,c1ccc2c(c1)CCN2C1CN(Cc2cccc3ccccc23)C1,100 µM (active)
16,CCn1c(SCC(=O)NC2=NCCS2)nnc1C(C)NC(=O)c1ccccc1F (configuration not stated),inactive
17,O=C(CCNc1cnc2cnccn12)NC1CCN(Cc2ccccc2)CC1,22.4 µM (active)
18,COc1cccc(CN2CCOC3CCN(C(=O)c4cccnc4)CC3C2=O)c1 (configuration not stated),inactive
19,COc1ccc(-c2cc(N3CCN(C(=O)Cc4cccc(OC)c4)CC3)n[nH]2)cc1,inactive
20,CCOc1ccc(-c2nc(S(=O)(=O)c3ccc(F)cc3)c(NC)o2)cc1,inactive
21,CC1C(=O)Nc2ccccc2N1C(=O)c1ccc(F)cc1F (configuration not stated),inactive
22,O=C(NC1CCCN(c2cc(-c3ccccc3)[nH]n2)C1)c1cccc2[nH]ccc12 (configuration not stated),28.2 µM (active)
23,CN(Cc1ccccc1)C(=O)C1(C)CCCc2cnc(Nc3cccnc3)nc21 (configuration not stated),inactive
24,CCCCCCCCCCS(=O)(=O)CCSC(=N)N,inactive
25,Cn1nc(C(=O)Nc2nc(-c3cc(F)ccc3F)cs2)c2ccccc2c1=O,inactive
26,Cc1nn2c(c1-c1ccccc1Oc1ccccc1)N(C(=O)C(C)C)CCC2,inactive

row,Compound,Potency
1,Cc1cc(C)cc(C(=O)NCCC(=O)N2CCCC2)c1,inactive
2,CCCn1nc(C(=O)OCc2nc(-c3cccc(OC)c3)no2)c2ccccc2c1=O,inactive
3,CC1CCN(C(=O)CCNc2c(-c3ccc(F)cc3)nc3cnccn23)CC1,31.6 µM (active)
4,COc1ccc(CN2CCn3c(nn(-c4ccncc4)c3=O)C2)cc1,inactive
5,CCOc1ccc(/C=C2/Cc3c(O)cccc3C2=O)cc1,inactive
6,Cn1c(=O)c2c(nc(SCC(=O)Nc3ccccc3F)n2Cc2ccccc2)n(C)c1=O,inactive
7,O=C(N[C@@H]1CN(Cc2c(F)cccc2F)C[C@H]1CO)c1ccccc1,inactive
8,O=C(CCc1ncc(-c2ccc(F)cc2F)o1)Nc1ccccc1,inactive
9,COCCNC(=O)Cc1c[nH]c2ncc(-c3cccnc3OC)cc12,31.6 µM (active)
10,CN(c1ccccc1)c1cc(=O)c2ccnc(NC3CCOCC3)c2o1,inactive
11,Cc1noc(-c2ccccc2NC(=O)C2CC(=O)N(c3cccc(C(F)(F)F)c3)C2)n1 (configuration not stated),inactive
12,Cc1ccc2ncc([N+](=O)[O-])cc2c1,inactive
13,NC(=O)Cn1ccc2cc(OCC3CCN(C(=O)C4CCCC4)CC3)cnc21,35.5 µM (active)
14,CONC(=O)Cc1ccc(OC)cc1,inactive
15,CCOC(=O)N1CCN(Cc2cc(=O)oc3c(C)c(C)cc(C)c23)CC1,inactive
16,CC1(C)C2CCC1(CS(=O)(=O)NCCc1c[nH]c3ccccc13)C(=O)C2 (configuration not stated),inactive
17,NS(=O)(=O)c1ccc(F)c(C(=O)NCc2noc(-c3ccco3)n2)c1,inactive
18,CC(C)CCN(CC(=O)NC(N)=O)C1CC1,inactive
19,COc1cc(NC(=O)CSc2nnc3ccc(-c4ccncc4)nn23)cc(OC)c1,inactive
20,N#Cc1cc2c(nc1SCC(=O)NCCc1ccccc1)CCCC2,inactive
21,CSc1ccc(/C=N/Nc2c(Cl)cc(Cl)cc2Cl)cc1,inactive
22,O=C(CCc1ncc(-c2ccccc2)o1)Nc1nc2ccccc2s1,inactive
23,CC(C)N1C(=O)C2(CCCC2)C1C(=O)Nc1ccc2c(c1)N(C)CCC2 (configuration not stated),31.6 µM (active)
24,CCCNC(=O)C(NC(=O)c1cccc(OC)c1)C1CCN(C(=O)c2ccccc2F)CC1 (configuration not stated),inactive
25,Cc1cn2nc(C(=O)Nc3ccc(F)cc3F)cc2c(N(C)Cc2ccccc2)n1,inactive
26,COc1ccc(-c2c(NC(=O)C(C)C)oc3c(C)cccc3c2=O)cc1,inactive
